Screens: PubChem BioAssay, several laboratories
A selection: hits, their analogues and other compounds. The true share with any hit is near 4.7%.
MPTP inh – permeability transition pore inhibition. 360,000 compounds, 1.4% hits. AID 602449. isolated mouse mitochondria, Ca2+ swelling absorbance, 30 min. inhibition, % at 10 µM;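 active = inhibition of 50% or more, scaled per plate between neutral and stimulator controls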;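 also: 0% = DMSO wells given calcium and 100% = 1 mM EGTA wells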
rCAG binder – r(CAG) repeat RNA binding. 370,000 compounds, 1.3% hits. inhibition, % at 3 µM. TO-PRO-1 dye displacement fluorescence;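 active = inhibition above the plate cutoff, the mean of all test compounds on that plate plus 3 SD, cut at about 35% in these data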;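 also: 0% = DMSO alone and 100% = 100 µM mitoxantrone as full dye displacement; higher means more dye released from RNA so lower well fluorescence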
Pemphigus Ab inh – inhibitors of pemphigus antibody binding to human desmoglein-3. P32926. DSG3-coupled beads, scFv-anti-DSG3-GFP binding, flow cytometry; active compounds read low. binding (percent of control), % at 10 µM. 310,000 compounds, 0.48% hits. AID 588358;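 active = binding more than 3 SD below its plate's average and above zero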;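 also: hits lower antibody fragment binding to DSG3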
Target sequence (P32926 whole entry, looked up, the tested form may be a part): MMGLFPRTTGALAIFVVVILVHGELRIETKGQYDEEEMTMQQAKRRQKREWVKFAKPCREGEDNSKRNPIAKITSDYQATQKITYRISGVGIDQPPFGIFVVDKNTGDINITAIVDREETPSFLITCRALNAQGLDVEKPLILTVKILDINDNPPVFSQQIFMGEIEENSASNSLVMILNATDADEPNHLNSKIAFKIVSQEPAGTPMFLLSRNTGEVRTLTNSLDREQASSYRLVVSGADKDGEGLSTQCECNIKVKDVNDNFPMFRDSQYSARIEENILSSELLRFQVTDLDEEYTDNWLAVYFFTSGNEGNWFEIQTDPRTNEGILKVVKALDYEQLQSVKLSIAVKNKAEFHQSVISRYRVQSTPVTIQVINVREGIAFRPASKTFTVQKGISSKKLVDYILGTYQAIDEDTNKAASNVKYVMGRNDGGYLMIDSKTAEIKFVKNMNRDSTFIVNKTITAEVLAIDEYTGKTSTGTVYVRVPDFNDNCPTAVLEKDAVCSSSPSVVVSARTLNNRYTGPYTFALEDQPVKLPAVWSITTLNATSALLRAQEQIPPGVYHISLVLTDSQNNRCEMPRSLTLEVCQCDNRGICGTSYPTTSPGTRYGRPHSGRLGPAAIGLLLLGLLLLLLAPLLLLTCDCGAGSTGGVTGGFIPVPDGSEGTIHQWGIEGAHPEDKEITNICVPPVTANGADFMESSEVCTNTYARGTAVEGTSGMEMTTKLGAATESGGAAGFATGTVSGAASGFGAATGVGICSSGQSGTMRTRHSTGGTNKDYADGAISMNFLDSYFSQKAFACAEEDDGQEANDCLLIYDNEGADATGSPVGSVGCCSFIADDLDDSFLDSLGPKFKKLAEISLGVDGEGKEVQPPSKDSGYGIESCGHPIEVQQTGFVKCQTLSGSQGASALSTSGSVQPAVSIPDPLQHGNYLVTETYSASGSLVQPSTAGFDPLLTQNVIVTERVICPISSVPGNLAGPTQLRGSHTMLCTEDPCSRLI
ADAM17 inh – inhibits human ADAM17. AID 720648. P78536. inhibition, % at 6.95 µM. recombinant ADAM17, EDANS/DABCYL FRET peptide cleavage. 370,000 compounds, 0.83% hits;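 active = inhibition above the mean of compounds lying between control limits plus 3 SD, set per campaign, cut at about 8.5% in these data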;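 also: 0% = DMSO-only wells as the low control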
ADAM10 inh – inhibitors of human ADAM10; inhibition, % at 7 µM; O14672; 370,000 compounds, 0.62% hits; recombinant ADAM10, EDANS/DABCYL FRET peptide cleavage, 3 h;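 active = inhibition above a per-campaign cutoff equal to the mean of compounds falling between control-based bounds plus 3 SD, cut at about 20% in these data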;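 also: 0% = DMSO wells while the 100% control is not disclosed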
proKLK7 act – activators of human kallikrein-7 zymogen; P49862; purified proKLK7, EDANS-DABCYL substrate fluorescence; 100% is mature enzyme control, 0% vehicle; activation, % at 7 µM; 370,000 compounds, 0.9% hits; AID 652039;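 active = activation above the mean of all tested compounds plus 3 SD, computed per campaign excluding outliers beyond control limits, cut at about 13% in these data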
Rh123 counter – mitochondrial membrane potential, counter-screen. isolated mitochondria, Rhodamine 123 fluorescence. 5,000 compounds, 78% hits. shares compounds with MPTP inh. AID 624504. inhibition, % at 10 µM; in the data active = inhibition above about 22%;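 also: 0% = DMSO vehicle and 100% = positive control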
MPTP abs DR – dose response confirmation of mitochondrial permeability transition pore inhibitors; shares compounds with MPTP inh; isolated mitochondria swelling, absorbance; IC50, µM; 780 compounds, 58% hits; AID 651561; in the data active = IC50 below about 20 µM
MPTP counter DR – active in counter-screen for permeability transition pore inhibitors; shares compounds with MPTP inh; isolated mitochondria counterscreen, fluorescence read-out; IC50, µM; 780 compounds, 49% hits; AID 651564; in the data active = IC50 below about 80 µM
* marks the source's active call; other numbers are inactive results; ! = repeats disagree.

What do the screens show for `Cc1cc(C)cc(CC(Cc2nc3ccccc3[nH]2)c2nc3ccccc3[nH]2)c1` (stereo not drawn)?
MPTP inh: 96.3*; rCAG binder: 3.3; Pemphigus Ab inh: 108.8; ADAM17 inh: 2.4; ADAM10 inh: 8.8; proKLK7 act: -0.5; Rh123 counter: 108.4*

How did COc1ccccc1N1CCN(C(=O)C2=CC=CN3CCS(=O)(=O)N=C23)CC1 do in these assays?
MPTP inh: 1.5; rCAG binder: 2.5; Pemphigus Ab inh: 91.3; ADAM17 inh: -4.2; ADAM10 inh: -10.6; proKLK7 act: 0.5

Results for O=C(Nc1ccccc1)c1nnn(Cc2ccccc2)c1NC(=O)C(F)(F)F ?
MPTP inh: 88.6*; rCAG binder: 10.5; Pemphigus Ab inh: 103.4; ADAM17 inh: -0.9; ADAM10 inh: 5.5; proKLK7 act: -0.2; Rh123 counter: 83.7*

What do the screens show for `Nc1nc(N2C(=O)C3CC=CCC3C2=O)nn1-c1ccccc1` (stereo not drawn)?
MPTP inh: 1.1; rCAG binder: -2.9; Pemphigus Ab inh: 92.1; ADAM17 inh: -0.9; ADAM10 inh: 4.4; proKLK7 act: 0.4

How did O=C(NCc1ccco1)c1ccccc1NS(=O)(=O)c1ccc(Cl)s1 do in these assays?
MPTP inh: 90.5*; rCAG binder: 19.8; Pemphigus Ab inh: 101.7; ADAM17 inh: -3.1; ADAM10 inh: -5.8; proKLK7 act: -0.4; Rh123 counter: 78.9*

How did CCCCN(C)C(=O)c1cn(C(C)c2ccccc2)nn1 (stereo not drawn) do in these assays?
rCAG binder: -0.5; ADAM17 inh: -3.1; ADAM10 inh: -6.7; proKLK7 act: -0.7

How did CC(C)(C)c1ccc(S(=O)(=O)Nc2ccc(Cc3ccncc3)cc2)cc1 do in these assays?
MPTP inh: 72.6*; rCAG binder: -0.6; Pemphigus Ab inh: 114.2; ADAM17 inh: 4.3; ADAM10 inh: 16.3; proKLK7 act: -0.4; Rh123 counter: 73.5*

Results for CCOC(=O)NCCOC(=O)Nc1ccc(Cl)cc1 ?
MPTP inh: -1.7; rCAG binder: -1.1; Pemphigus Ab inh: 104.6; ADAM17 inh: 1.2; ADAM10 inh: 1.6; proKLK7 act: 0.1

Results for CC12CCC(O)CC1=CCC1C2CCC2(C)C(c3ccn[nH]3)CCC12 (stereo not drawn) ?
MPTP inh: 56.6*; rCAG binder: 2.0; Pemphigus Ab inh: 110.7; ADAM17 inh: -1.1; ADAM10 inh: 3.7; proKLK7 act: 0.5; Rh123 counter: 88.2*

Results for O=C(NCc1cn(-c2ccccc2)nc1-c1ccccc1)c1ccc([N+](=O)[O-])cc1 ?
MPTP inh: 53.4*; rCAG binder: 2.0; Pemphigus Ab inh: 80.5; ADAM17 inh: 0.9; ADAM10 inh: -1.3; proKLK7 act: 0.0; Rh123 counter: 62.8*

What do the screens show for `Cc1cccc(S(=O)(=O)C(C#N)c2nc3ccccc3nc2N2CC(C)OC(C)C2)c1` (stereo not drawn)?
MPTP inh: 55.7*; rCAG binder: 21.1; Pemphigus Ab inh: 124.0; ADAM17 inh: -35.3; ADAM10 inh: -106.9; proKLK7 act: -19.8; Rh123 counter: 71.2*

What do the screens show for `C[C@H](CO)N1C[C@H](C)[C@H](CN(C)S(C)(=O)=O)Oc2c(cccc2N(C)C)C1=O`?
MPTP inh: -2.6; rCAG binder: -4.0; Pemphigus Ab inh: 107.1; ADAM17 inh: -4.7; ADAM10 inh: -4.4; proKLK7 act: -0.4

Results for S=C(Nc1cccc(Cl)c1)NC1CCCCC1 ?
MPTP inh: 98.8*; rCAG binder: 2.5; Pemphigus Ab inh: 105.2; ADAM17 inh: -0.8; ADAM10 inh: 1.0; proKLK7 act: 0.8; Rh123 counter: 107.5*

What do the screens show for `C=CC[C@]12C[C@@]3(O[C@H](C4CCCCC4)N=C3C[C@H](c3ccc(OC)cc3)[C@H]1C)N(Cc1ccncc1)C2=O`?
rCAG binder: 1.4; ADAM17 inh: -0.1; ADAM10 inh: -9.0; proKLK7 act: 0.5

What do the screens show for `COC(=O)[C@]12C[C@H](CC(=O)N3CCOCC3)C(=O)N(CCc3ccc(OC)c(OC)c3)C1=C[C@H](C(C)(C)C)O[C@@H]2C`?
rCAG binder: -0.1; ADAM17 inh: -4.1; ADAM10 inh: -2.9; proKLK7 act: -1.2

Results for CCCCN(CCCC)CC(O)CN(c1cc([N+](=O)[O-])ccc1OC)S(=O)(=O)c1ccccc1 (stereo not drawn) ?
MPTP inh: 76.1*; rCAG binder: -1.1; Pemphigus Ab inh: 105.0; ADAM17 inh: 0.6; ADAM10 inh: 6.3; proKLK7 act: 0.2; Rh123 counter: -8.4; MPTP abs DR: >100; MPTP counter DR: 57.3*

How did Cc1c(Cl)cccc1NC(=S)NNc1ncc(C(F)(F)F)cc1Cl do in these assays?
MPTP inh: 60.0*; rCAG binder: 9.9; Pemphigus Ab inh: 98.6; ADAM17 inh: 0.9; ADAM10 inh: 6.3; proKLK7 act: 0.7; Rh123 counter: 76.5*

Results for Cc1sc2ncnc(NCCc3ccc(S(N)(=O)=O)cc3)c2c1C ?
MPTP inh: 86.2*; rCAG binder: 4.4; Pemphigus Ab inh: 104.4; ADAM17 inh: 0.8; ADAM10 inh: -1.9; proKLK7 act: -0.4; Rh123 counter: 105.8*

What do the screens show for `COc1ccc(NC(=O)c2cc([N+](=O)[O-])ccc2O)cc1`?
MPTP inh: 91.6*; rCAG binder: 11.3; Pemphigus Ab inh: 99.3; ADAM17 inh: -1.8; ADAM10 inh: -2.9; proKLK7 act: 0.2; Rh123 counter: 94.9*

How did O=C(OCc1cn(Cc2ccccc2F)nn1)N1CCOCC1 do in these assays?
rCAG binder: 1.9; ADAM17 inh: -7.8; ADAM10 inh: -10.2; proKLK7 act: -0.2

How did Nc1c(C(=O)Nc2ccc3c(c2)OCCO3)nnn1Cc1ccc(Cl)cc1 do in these assays?
MPTP inh: -1.0; rCAG binder: 1.0; Pemphigus Ab inh: 97.1; ADAM17 inh: -18.0; ADAM10 inh: -41.0; proKLK7 act: 1.7

What do the screens show for `Cc1nnc(NC(=O)CSc2n[nH]c(-c3ccccc3C)n2)s1`?
MPTP inh: 95.6*; rCAG binder: 0.9; ADAM17 inh: -0.4; ADAM10 inh: 11.4; proKLK7 act: 0.3; Rh123 counter: -7.8; MPTP abs DR: >100; MPTP counter DR: >80

Results for CO/N=C/c1ccc(Sc2ccc(C)cc2)c([N+](=O)[O-])c1 ?
MPTP inh: -2.3; rCAG binder: 2.2; Pemphigus Ab inh: 98.3; ADAM17 inh: 5.2; ADAM10 inh: 0.3; proKLK7 act: -0.3

Results for Cc1ccc(-n2c(Cl)c(Cl)nc(Cl)c2=O)cc1 ?
MPTP inh: 67.2*; Pemphigus Ab inh: 94.3; Rh123 counter: 0.1
